This is one part of a sample in which hits are shown more often than they occur.
Pf Dd2 growth: Plasmodium falciparum Dd2 growth inhibition; Potency, µM (series often up to 28.9 µM), actives largely listed as inhibitors; AID 1347417; P. falciparum Dd2 growth, SYBR Green, 72 h; actives 4.3% (n = 120,000); active = well fitted inhibition curve with a large enough effect; also: nearly all actives have a fitted effect of over 65% in size
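Infected erythrocytes (Dd2, 0.3% parasitemia, 2.5% hematocrit final) are added to compound in RPMI-1640/Albumax II medium, grown 72 h at 37C in low oxygen, then lysed with saponin/Triton-X containing SYBR Green and read by fluorescence.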
Hits are given with their value; - = inactive; [ ] = dose if it differs, or a comment.

SMILES | Pf Dd2 growth
CCCNC(=O)c1c(NC(=O)c2ccc(C)cc2)sc2c1CCCCC2 | -
CC(C)(C)CN1CCOC[C@H]1c1ncc(-c2ccc(F)cc2F)[nH]1 | -
O=C(c1cc(-c2ccc(O)cc2)n[nH]1)N1CCOC2(CNCCOC2)C1 (configuration not stated) | -
Cc1ccc(NC(=O)N2C[C@@H](Oc3ccccc3)C[C@H]2C(=O)N2CCOCC2)cc1C | -
c1cncc(Nc2cc3c(cn2)CN(Cc2ccsc2)CCN3)c1 | 8.91µM
O=C(CN1CCCCCC1)N1CC(Oc2ccccc2-c2nc(C3CC3)no2)C1 | 11µM
CN(C)C[C@@H]1CN(C)C[C@H]1NC(=O)c1ccccc1OC(F)(F)F | -
CN(C)S(=O)(=O)N1CCn2nc(CN3CCCOCC3)cc2C1 | -
Cc1nn(-c2ccccc2)nc1C(=O)N[C@H](C)c1onc(C)c1C(=O)O | -
CCn1cc(CN2CC[C@H](CO)[C@H](N(C)C)C2)c(C)n1 | -
COc1ccc2c(ccn2CCNC(=O)C2CC(=O)N(c3n[nH]c4ccccc34)C2)c1 (configuration not stated) | -
O=C1COC[C@H]([C@H](O)c2ccc(NC(=O)C3CCCC3)cc2)N1 | -
Cc1cn2nc(-c3nc(C4CCCN(C(=O)Cc5cccc(F)c5)C4)no3)cc2c(=O)[nH]1 (configuration not stated) | 4µM
Cc1cc(C)cc(CCC(=O)NC2(C#N)CCCCC2)c1 | -
CC(NC(=O)OCc1ccccc1)c1nc2cccnc2n1C1CC1 (configuration not stated) | -
CC(=O)N1Cc2ccccc2OC2(CCN(C(=O)Cc3ccc(O)cc3)CC2)C1 | -
O=C1NC2(CCN(C(=O)c3ccc(C(F)(F)F)cc3)CC2)COc2ccccc21 | 1.1µM
CCCCN1CCc2nc(N3CCN(C)CC3)ncc2C1 | -
CCOC(=O)c1ccc(NC(=O)c2cc3c([nH]c2=O)CC(c2ccccc2)CC3=O)cc1 (configuration not stated) | -
COc1cccc(CN2CCN3C(=O)N(C4CCOCC4)C[C@H]3C2)n1 | -
O=C(c1ccccc1)N1CCCC(c2nn[nH]n2)C1 (configuration not stated) | -
O=C1N(C2CCNCC2)C(c2ccccc2)C12CCCC2 (configuration not stated) | 5.01µM
Cc1ccc(C(=O)NC(C(=O)N2CCCC2)C2CCN(C(=O)CC(C)C)CC2)cc1 (configuration not stated) | -
O=C1NC2(CCNCC2)C(=O)N1CCCc1cccnc1 | -
CCn1nccc1C(=O)N1CCCC(c2nnnn2C)C1 (configuration not stated) | -
SMILES | Pf Dd2 growth
O=C(CC1CCCCN(Cc2ccccc2)C1=O)N1CCN(c2ccc(F)cc2)CC1 (configuration not stated) | 11.2µM
Cc1nc2c(c(N3CCC(O)(CN4CCCC4)CC3)n1)CCNCC2 | -
CCOc1ccccc1CN1CCCN(Cc2ccncc2)C(c2ccccc2)CC(=O)NCC1 (configuration not stated) | 1.3µM
COc1cccc(C(=O)c2sc(Nc3ccc(F)c(Cl)c3)nc2N)c1 | -
COc1ccccc1CNC(=O)Cc1c(C)c2c(cc(C)c3c(C)c(C)oc32)oc1=O | -
CCc1ccc(S(=O)(=O)c2nnn3c2nc(N2CCC(C)CC2)c2cc(Cl)ccc23)cc1 | -
CC(=O)Nc1ccc(NC(=O)c2ccc3c(c2)N(Cc2cccc(Cl)c2)C(=O)c2ccccc2S3(=O)=O)cc1 | -
O=C(c1cccc(O)c1)N1CCCC(CCc2cccc(C(F)(F)F)c2)C1 (configuration not stated) | -
O=C1CC2CCCC(C1)N2C(=O)c1cccc(Cl)c1 | -
OCC1(CN2CCCC2)CCN(Cc2ccc3ccccc3c2)CC1 | 6.3µM
COc1cc(Cl)cc(CN2CCN(c3ncccc3C#N)CC2)c1OC | -
CCn1ccc(C(=O)N2CCCC2c2cc(C)no2)n1 (configuration not stated) | -
CN(Cc1ccc(CN2CCCC(O)(CO)C2)o1)S(C)(=O)=O (configuration not stated) | -
CN(C)CCNC(=O)c1nc2nc(-c3ccccc3)c(Nc3ccc(F)cc3)cc2n1C | 7.1µM
Cc1oc2ccn(Cc3cccc(F)c3)c(=O)c2c1C(=O)NCC1CCCCC1 | -
Cc1cn2nc(C(=O)NCc3ccccc3C)cc2c(=O)[nH]1 | -
O=C(c1ccccc1)N1CCC2(C1)C(=O)N(Cc1ccccc1)c1ccccc12 (configuration not stated) | -
CCN1CCCN(C(=O)c2ccco2)CC12CCOCC2 | -
O=C1NCCCCCN(Cc2cccnc2)[C@@H]2CN(S(=O)(=O)c3ccccc3)CC[C@@H]12 | -
COCCOC1CN(C2CCN(Cc3cccc(F)c3)CC2)C12CCCCC2 (configuration not stated) | 3.5µM
CCOc1ccc(CN2CCc3nc(N4CCN(c5ccccn5)CC4)ncc3C2)cc1OC | -
O=C(c1ccc(C(F)(F)F)cc1)N1CCC2(C1)C(=O)Nc1ccccc12 (configuration not stated) | -
CCCc1noc(-c2ccn3c(CNC(=O)c4cc(F)ccc4F)nnc3c2)n1 | -
COC[C@@H]1CN(C(=O)c2ccnc(C)c2)C[C@H]1c1nc(C2CC2)no1 | -
CC(C)NC(=O)N1CCCCCNC(=O)CC1c1ccccc1 (configuration not stated) | -
SMILES | Pf Dd2 growth
Cn1cc(-c2ccncc2)cc1C(=O)NC1CCN(Cc2ccccc2)CC1 | 5µM
Cc1ncn(C)c1C(=O)N[C@@H]1CCOC[C@H]1Oc1ccc(C#N)cc1 | -
CNC(=O)c1ccc(CSc2nc3cccnc3n2Cc2cccc(F)c2)cc1 | -
O=C(Cn1ccn2nc3c(c2c1=O)CCCC3)NCc1ccc2c(c1)OCO2 | -
COC(=O)[C@@H]1Cc2c([nH]c3ccccc23)[C@H]2C[C@@H](NCCN(C)C)C[C@@H](c3cccc(Cl)c3)N21 | 2.8µM
COc1ccc(CNc2nc3ccccc3c3nc(-c4ccccc4)nn23)cc1 | -
CC(c1cccs1)N(C)C(=O)c1ccccc1 (configuration not stated) | -
Oc1ccccc1-c1cnc2n[nH]c(-c3ccc4c(c3)OCO4)c2n1 | 11µM
Cc1cccc(CNC(=O)C2CCN(c3cn[nH]c(=O)c3)C2)c1 (configuration not stated) | -
CNC(=O)N1CCC(C2CCN(C(=O)Cc3cccs3)C2)CC1 (configuration not stated) | -
Cn1nccc1CN1CCC(N2CCNC2=O)CC1 | -
CC(C)(C)c1ccc2c(c1)N(CC(=O)NCCCN1CCN(c3ccccc3F)CC1)C(=O)CO2 | -
Clc1cc(NC2CCOC2)n2nccc2n1 (configuration not stated) | -
CC(C)CC(=O)N1CCN(c2nnc3ccc(C(F)(F)F)cn23)CC1 | -
CC[C@H]1CN(C(=O)c2ccccc2)CC[C@H]1CC(=O)N1CCOCC1 | -

Assay outcomes deposited in PubChem BioAssay by National Center for Advancing Translational Sciences (NCATS).
